{"source": "PubChem BioAssay AID504843", "about": "(Broad Institute, 2011)", "note": "In all, about 1,200 compounds went through this assay and about 360 (30%) were called active. No rule for the calls is given here. A selection follows. Results with a measured potency or affinity are listed apart.", "data": [{"assay": "bacterial growth inhibition, dose response, counter-screen, BacTiter-Glo luminescence, cherry-picked samples (AID 504843);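 also: growth measured after 8 h incubation at 30 °C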", "conditions": "BacTiter-Glo ATP luminescence; series mostly up to 15 µM", "values": [{"smiles": "COc1ccc(N2CCN(C3CC(=O)N(c4ccc5c(c4)OCCO5)C3=O)CC2)cc1", "note": "(centres undefined)", "outcome": "inactive"}, {"smiles": "CCOC(=O)C1=C(C)Nc2ncnn2C1c1cc(Br)ccc1F", "note": "(centres undefined)", "outcome": "inactive"}, {"smiles": "COC(=O)c1ccc(NC(=O)N2CCC(O)(c3cccnc3)CC2)cc1", "outcome": "inactive"}, {"smiles": "CC(=O)Nc1sc(NC(=O)c2ccccc2)nc1-c1cccs1", "outcome": "inactive"}, {"smiles": "Cc1ccc(C(=O)Nc2nc(C)c(C(=O)Nc3ccc4c(c3)CCC4)s2)cc1", "outcome": "inactive"}, {"smiles": "CCCN(C(=O)Cn1c(C(F)(F)F)nc2ccccc21)C1CCS(=O)(=O)C1", "note": "(centres undefined)", "outcome": "inactive"}, {"smiles": "CC(C)=CCC/C(C)=C/CNC(=O)C[C@H]1C[C@H](C(=O)N2CCOCC2)[C@@]2(C)c3[nH]c4ccc(Cl)cc4c3CCN2C1=O", "outcome": "inactive"}, {"smiles": "CC(=O)CSc1ncnc2sc3c(c12)CCC(C)C3", "note": "(centres undefined)", "outcome": "inactive"}, {"smiles": "CCOCCCNC(=O)c1ccc(Cn2c(=S)[nH]c3c([nH]c4ccc(OC)cc43)c2=O)cc1", "outcome": "inactive"}, {"smiles": "CCOC(=O)Cc1c[nH]c2ccc([N+](=O)[O-])cc12", "outcome": "inactive"}, {"smiles": "O=C(NCc1ccccc1)c1ccc(F)c(F)c1", "outcome": "inactive"}, {"smiles": "O=C(N/C(=C/c1ccccc1)C(=O)N1CCCCC1)c1ccc(Br)o1", "outcome": "inactive"}, {"smiles": "O=C(Nc1ccccc1Oc1ccccc1)c1ccc(Br)o1", "outcome": "inactive"}, {"smiles": "CN(CC(=O)NCc1cccnc1)S(=O)(=O)c1ccccc1", "outcome": "inactive"}, {"smiles": "O=C(CSc1ncnc2nc[nH]c12)c1ccc2ccccc2c1", "outcome": "inactive"}, {"smiles": "O=C1NC(=O)C(c2ccccc2)(c2ccccc2)N1", "outcome": "inactive"}, {"smiles": "CCN(CC)CC(=O)Nc1ccc(C)cc1C(=O)c1ccccc1", "outcome": "inactive"}, {"smiles": "COc1cc(OC)cc(C(=O)N(CN2CCCC2=O)c2ccccc2OC)c1", "outcome": "inactive"}, {"smiles": "CC(C)(C)NC(=O)C[C@H]1C[C@H](C(=O)N2CCOCC2)[C@@]2(CCC3CCCC3)c3[nH]c4cc(-c5ccco5)ccc4c3CCN2C1=O", "outcome": "inactive"}, {"smiles": "CC(C)[C@@H](C(=O)N1CCNCC1)n1cc(CCO)nn1", "outcome": "inactive"}, {"smiles": "Cc1nc(N)nc(Cl)c1Cc1ccc(Cl)cc1", "outcome": "inactive"}, {"smiles": "COc1cccc(COC(=O)C2CC(=O)N(Cc3ccco3)C2)c1OC", "note": "(centres undefined)", "outcome": "inactive"}, {"smiles": "CC(NC(=O)Nc1nccs1)(C(F)(F)F)C(F)(F)F", "outcome": "inactive"}, {"smiles": "NC(=O)c1ccccc1NC(=O)COc1ccc2c(c1)OCO2", "outcome": "inactive"}, {"smiles": "COC(=O)c1cnc(NNS(=O)(=O)c2ccc(C(F)(F)F)cc2)nc1C(F)(F)F", "outcome": "inactive"}, {"smiles": "COCn1c(-c2cccc(Br)c2)nc2ccccc21", "outcome": "inactive"}, {"smiles": "CNC(=O)C1CCN(S(=O)(=O)c2c(C)noc2/C=C/c2cccc(OC)c2)CC1", "outcome": "inactive"}, {"smiles": "O=C(c1ccc2nc[nH]c2c1)N1CCN(c2ncc(C(F)(F)F)cc2Cl)CC1", "outcome": "inactive"}, {"smiles": "Cc1ccc(NC(=O)c2cccs2)cc1S(=O)(=O)Nc1cccc(Cl)c1", "outcome": "inactive"}, {"smiles": "O=C1c2ccccc2CC1Sc1nnc(-c2ccncc2)o1", "note": "(centres undefined)", "outcome": "inactive"}, {"smiles": "CC1=CC(=O)[C@@H](O)[C@@H](c2ccccc2Br)N1C", "outcome": "inactive"}, {"smiles": "COc1ccc(NC(=O)CC2(CC(=O)O)CCCC2)cn1", "outcome": "inactive"}, {"smiles": "COc1ccc2[nH]c(C(=O)N(C)c3ccc(F)cc3F)cc2c1", "outcome": "inactive"}, {"smiles": "O=C(CSc1cn(CCNC(=O)c2c(F)cccc2F)c2ccccc12)NCC1CCCO1", "note": "(centres undefined)", "outcome": "inactive"}, {"smiles": "COc1cccc(NC(=O)CSc2nc3ccccc3c(=O)n2CCCC(=O)NCC2CCCO2)c1", "note": "(centres undefined)", "outcome": "inactive"}, {"smiles": "C=CCn1c(C)cc(C(=O)CSc2nnc3c(Cl)cc(Cl)cn23)c1C", "outcome": "inactive"}, {"smiles": "CCN(C1CCS(=O)(=O)C1)S(=O)(=O)c1cc(C)ccc1C", "note": "(centres undefined)", "outcome": "inactive"}, {"smiles": "Fc1ccc(-n2c(-c3ccc4ccccc4n3)n[nH]c2=S)cc1Cl", "outcome": "inactive"}, {"smiles": "C=CCOc1cccc(C(=O)N2CCCC(CCC(=O)NCc3ccccc3F)C2)c1", "note": "(centres undefined)", "outcome": "inactive"}, {"smiles": "CC(C)c1cc(C(N)=O)c(NC(=O)c2cccc(COc3ccc(Cl)cc3)c2)s1", "outcome": "inactive"}, {"smiles": "CC(=O)N1c2ccc(S(=O)(=O)N3CCC(C(=O)N4CCN(c5ccccc5F)CC4)CC3)cc2CC1C", "note": "(centres undefined)", "outcome": "inactive"}, {"smiles": "O=C(CSc1nc2ccccc2c(=O)[nH]1)N1CCN(c2ccccc2F)CC1", "outcome": "inactive"}, {"smiles": "CC(C)c1ccc(C2C(C#N)=C(N)Oc3c2oc(CO)cc3=O)cc1", "note": "(centres undefined)", "outcome": "inactive"}, {"smiles": "COC(=O)COc1ccc(-n2cnnn2)cc1", "outcome": "inactive"}, {"smiles": "Cc1cccc(N(CC(=O)Nc2cccnc2)S(C)(=O)=O)c1", "outcome": "inactive"}, {"smiles": "O=C(Nc1c2c(nn1-c1ccccc1)CS(=O)(=O)C2)c1cccs1", "outcome": "inactive"}, {"smiles": "COc1ccc(-c2nc3ccccc3o2)cc1NC(=O)c1ccc(Br)o1", "outcome": "inactive"}, {"smiles": "O=C(NNC(=S)Nc1cccc(Cl)c1)c1ccccc1OC(F)F", "outcome": "inactive"}, {"smiles": "CC1CC(OC(=O)C(O)c2ccccc2)CC(C)(C)N1C", "note": "(centres undefined)", "outcome": "inactive"}, {"smiles": "NC(=O)NC(=O)CSc1nc2sc(-c3ccccc3)cc2c(=O)n1-c1ccccc1", "outcome": "inactive"}, {"smiles": "CCOc1ccc(-n2c(SCC(=O)O)nc3sc4c(c3c2=O)CCCC4)cc1", "outcome": "inactive"}, {"smiles": "CCNc1nc(NC(C)(C)C)nc(N(CC)n2cnnc2)n1", "outcome": "inactive"}, {"smiles": "CCCCS(=O)(=O)N1CCCC(C(=O)Oc2ccc(Cl)cc2)C1", "note": "(centres undefined)", "outcome": "inactive"}, {"smiles": "O=C(NCC1CCCO1)C1CCCN(S(=O)(=O)c2ccc(F)cc2)C1", "note": "(centres undefined)", "outcome": "inactive"}, {"smiles": "COc1ccccc1C(C[N+](=O)[O-])c1c[nH]c2ccccc12", "note": "(centres undefined)", "outcome": "inactive"}, {"smiles": "CCOC(=O)[C@H]1[C@H]2COc3ccc(Cl)cc3[C@@H]2N2C(=O)[C@H](C)NC(=O)[C@@]12C", "outcome": "inactive"}, {"smiles": "O=C(c1ccc(-n2cncn2)c([N+](=O)[O-])c1)N1CCN(S(=O)(=O)c2ccc(Br)cc2)CC1", "outcome": "inactive"}, {"smiles": "CCCC(C(=O)NNC(=O)c1cc(C)oc1C)c1ccccc1", "note": "(centres undefined)", "outcome": "inactive"}, {"smiles": "Cc1cc(C(=O)c2ccccc2)c(NC(=O)CCl)s1", "outcome": "inactive"}, {"smiles": "O=C(O)c1ccc(/C=C2\\SC(=Nc3ccccc3)N(c3ccccc3)C2=O)cc1", "outcome": "inactive"}, {"smiles": "CCC1CCCCN1CCNC(=O)CNS(=O)(=O)c1ccc2nc(C)sc2c1", "note": "(centres undefined)", "outcome": "inactive"}, {"smiles": "Cc1ccccc1NC(=O)NCCN1C(=O)C2C3C=CC(C3)C2C1=O", "note": "(centres undefined)", "outcome": "inactive"}, {"smiles": "CCOc1ccc(NC(=O)CN2C(=O)/C(=C3\\SC(=S)N(C4CCS(=O)(=O)C4)C3=O)c3ccccc32)cc1", "note": "(centres undefined)", "outcome": "inactive"}, {"smiles": "COc1cc(C(=O)Oc2cc(C)cc(C)c2)cc(OC)c1OC", "outcome": "inactive"}, {"smiles": "COc1ccc(C(=O)Nc2cnn(Cc3ccc(Cl)cc3)c2)cc1OC", "outcome": "inactive"}, {"smiles": "CCOC(=O)CC(NC(=O)c1cccc2c1C(=O)N(Cc1cccnc1)C2)c1ccc(OCC)c(OC)c1", "note": "(centres undefined)", "outcome": "inactive"}, {"smiles": "CCc1ccc(C(C(=O)NC2CCCC2)N(CCOC)C(=O)CCC(=O)Nc2cc(C)on2)cc1", "note": "(centres undefined)", "outcome": "inactive"}, {"smiles": "CCCCCCCCCCCCN1[C@@H](CC(=O)O)c2cc(C(F)(F)F)ccc2S1(=O)=O", "outcome": "inactive"}, {"smiles": "Cc1c(OCC(=O)NCCCN2CCOCC2)ccc2c1oc(=O)c1ccccc12", "outcome": "inactive"}, {"smiles": "O=C(NCCCN1CCOCC1)c1cc2cc(Br)ccc2oc1=O", "outcome": "inactive"}, {"smiles": "COc1cccc(C2CC(c3cccc(OC)c3)n3nc(N)nc3N2)c1", "note": "(centres undefined)", "outcome": "inactive"}, {"smiles": "CC(=O)c1ccc(NC(=S)NC(C)c2ccc(Cl)cc2Cl)cc1", "note": "(centres undefined)", "outcome": "inactive"}, {"smiles": "Cc1ccc(NC(=O)C(c2ccc(Cl)cc2)N2CCCCC2)cc1", "note": "(centres undefined)", "outcome": "inactive"}, {"smiles": "CCc1ncc(C)nc1CC", "outcome": "inactive"}, {"smiles": "CN1CCN(C(=S)c2cn(Cc3ccc(Br)cc3)c3ccccc23)CC1", "outcome": "inactive"}, {"smiles": "Cc1nn(-c2ccccc2)c(Cl)c1/C=C(\\CC(=O)O)c1nc2ccccc2s1", "outcome": "inactive"}, {"smiles": "Cc1nn(-c2ccccc2)c(Cl)c1/C=N/NC(=O)c1ccn[nH]1", "outcome": "inactive"}, {"smiles": "COc1ccc(C(=O)NCC(=O)N/N=C/C(C)=C/c2ccco2)cc1OC", "outcome": "inactive"}, {"smiles": "N/C(=N\\OS(=O)(=O)c1ccccc1)c1cccnc1", "outcome": "inactive"}, {"smiles": "CC(Sc1nc2ccccc2c(=O)n1C)C(=O)NC1CCCCC1C", "note": "(centres undefined)", "outcome": "inactive"}, {"smiles": "O=C(NCc1cccs1)c1cccnc1C(=O)O", "outcome": "inactive"}, {"smiles": "CCOCCCNS(=O)(=O)c1ccc(Br)cc1", "outcome": "inactive"}, {"smiles": "O=C1OCCN1C(=O)[C@H]1[C@H](c2ccc(Cl)cc2)C(c2ccccc2)=NN1c1ccccc1", "outcome": "inactive"}, {"smiles": "O=C(Nc1ccc2c(c1)OCCO2)N1CCN(c2ccc(F)cc2)CC1", "outcome": "inactive"}, {"smiles": "COc1ccc(N2CCN(C(=O)C3CCCN(S(=O)(=O)c4cccc5cccnc45)C3)CC2)cc1", "note": "(centres undefined)", "outcome": "inactive"}, {"smiles": "COc1ccc(Cn2nnnc2C(c2cc3ccc(OC)cc3[nH]c2=O)N2CCC(C)CC2)cc1", "note": "(centres undefined)", "outcome": "inactive"}, {"smiles": "CCS(=O)(=O)c1ccc(NC(=O)c2ccccc2Cl)c(O)c1", "outcome": "inactive"}, {"smiles": "Cc1ccc(S(=O)(=O)N(CC(=O)Nc2ccccc2-c2ccccc2)c2ccc(C)cc2C)cc1", "outcome": "inactive"}, {"smiles": "CCn1c(CCn2c3ccccc3c3ccccc32)n[nH]c1=S", "outcome": "inactive"}, {"smiles": "CC(=O)NC(Cc1ccc(F)c(F)c1)C(=O)NC1CCN(c2c(Cc3ccccc3)c(C)nc3ncnn23)CC1", "note": "(centres undefined)", "outcome": "inactive"}, {"smiles": "O=C(Nc1cc(F)ccc1F)C1CCCN(c2ncnc3c2nc2n3CCCCC2)C1", "note": "(centres undefined)", "outcome": "inactive"}, {"smiles": "CCN(CC)S(=O)(=O)c1ccc(NC(=O)Cc2cccs2)cc1", "outcome": "inactive"}, {"smiles": "Oc1ccc(/C=N/Nc2ccccc2)cc1", "outcome": "inactive"}, {"smiles": "COc1ccc(-c2cc(C(F)(F)F)c3c(n2)sc2c(O)cc(=O)[nH]c23)c(OC)c1", "outcome": "inactive"}, {"smiles": "CC(C)c1cccc(C(C)C)c1OC(=O)[C@H]1OC(C(C)(C)C)=C[C@@H]1c1ccccc1", "outcome": "inactive"}, {"smiles": "COC(=O)CN1C(=O)C(O)=C(C(C)=O)C1c1ccc([N+](=O)[O-])cc1", "note": "(centres undefined)", "outcome": "inactive"}, {"smiles": "Cc1c(N2C(=O)c3cccc4cccc(c34)C2=O)c(=O)n(-c2ccccc2)n1C", "outcome": "inactive"}, {"smiles": "CCCc1c(O)nc(SC2CC(=O)N(c3ccc(OC)cc3)C2=O)[nH]c1=O", "note": "(centres undefined)", "outcome": "inactive"}, {"smiles": "CC(C)CNC(=S)NC1CCCC1", "outcome": "inactive"}, {"smiles": "COc1cc(SC)ccc1C(=O)Nc1cc(C)ccn1", "outcome": "inactive"}, {"smiles": "COc1cc2cc(C(c3nnnn3Cc3ccc(F)cc3)N3CCCCCC3)c(=O)[nH]c2cc1OC", "note": "(centres undefined)", "outcome": "inactive"}, {"smiles": "O=C(O)C1CCCCN1S(=O)(=O)c1ccc(Cl)s1", "note": "(centres undefined)", "outcome": "inactive"}, {"smiles": "O=S(=O)(NC1CCCC1)c1cc(F)ccc1F", "outcome": "inactive"}, {"smiles": "Cc1cc(=O)oc2cc(OCC(=O)OCC(=O)N3CCc4ccccc43)ccc12", "outcome": "inactive"}]}]}
